Test results from PubChem BioAssay (NCI).
The panel holds about 83,000 compounds, 20% with a hit somewhere; the sample as a whole holds those more often.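 Plates (96-well) were seeded with cells, treated with compound at one concentration, and incubated for 48 hours before percent growth was determined.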 A number with no mark means an inactive call. Activity calls are given as the source filed them. How the source made its calls: active means growth percent below 10; inactive means the rest.

What follows are compounds tested on UO-31 renal (assay: NCI-60 one-dose screen, 48 h (100 = growth as untreated, 0 = no growth, -100 = all killed)). Settings: 10 µM unless noted.

Compared with `O=C(CCn1c[n+](CC(=O)c2ccc(F)cc2)c2ccccc21)Nc1cccc2cccnc12`, `O=C(CSc1nc2ccccc2c(=O)n1-c1ccccc1)Nc1cccc(C(=O)/C=C/c2ccccc2)c1` is lower in growth: 88.9% for the first, 76% for the second.

First: CC1(C)CC[C@]2(C(=O)O)CC[C@]3(C)C(=CC[C@@H]4[C@@]5(C)CC/C(=N\OCCC#N)C(C)(C)[C@@H]5CC[C@]43C)[C@@H]2C1
Second: CC1(C)CC[C@]2(CN)CC[C@]3(C)C(=CC[C@@H]4[C@@]5(C)CCCNC(C)(C)[C@@H]5CC[C@]43C)[C@H]2C1
The growth of the first is lower: 61.1% for the first, 89% for the second.

Compared with `COc1ccc([C@@H]2[C@@H](O)C(=O)N2c2cc(OC)c(OC)c(OC)c2)cc1F`, `COc1cccc(O)c1/C=C(/C)c1ccc2c(OC)cccc2[o+]1` is higher in growth: 30.1% for the first, 79.7% for the second.

Compared with `CCOC(=O)c1c(Nc2ccccc2)nn2c(-c3ccccc3)ccnc12`, `O=S(=O)(NCCNc1nccc(-n2cnc3ccccc32)n1)c1ccc(Cl)cc1` is lower in growth: 85.5% for the first, 81.6% for the second.

Compared with `Cc1cc(C)c2sc(=O)n(Cc3nnc(SCCC(=O)O)o3)c2n1`, `Cc1cccc(/C=C/C(=O)Nc2ncc(Cc3cccc(C)c3)s2)c1` is lower in growth: 91.8% for the first, 35.4% for the second.

Compared with `C=CCn1c(SCC(=O)Nc2ccc(C(=O)/C=C/c3cccc([N+](=O)[O-])c3)cc2)nnc1-c1c[nH]c2ccccc12`, `O=C(NCCn1ccnc1)c1ccc(-c2nc3ccc4[nH]ncc4c3c3c2CCCC3)cc1` is higher in growth: 67.8% for the first, 92.4% for the second.

Going from `Cc1ccc(NC(=O)N[C@@H](Cc2cc(F)cc(F)c2)C(=O)NC2C(=O)N3C[C@H](O)C[C@H]3C(=O)N3CCCC[C@H]3C(=O)N[C@@H](CO)C(=O)N3C[C@H](C)C[C@H]3C(=O)O[C@H]2C)c(F)c1` (some centres undefined) to `COc1c(N2CC3CCCNC3C2)c(F)cc2c(=O)c(C(=O)N/N=C/c3ccc(Br)cc3)cn(C3CC3)c12` (centres undefined), the growth falls from 90.7% to 60.5%.

Compared with `C#C[C@]1(O)CC[C@H]2[C@@H]3CC=C4c5sc(-c6ccc7c(c6)OCO7)nc5CC[C@]4(C)[C@H]3CC[C@@]21C`, `COC(=O)C1(C)CCC[C@]2(C)[C@H]3C[C@H]4C(C(C)C)=C[C@]3(CC[C@@H]12)[C@H]1[C@@H]4[C@@H](OC(=O)c2ccco2)CC[C@@H]1OC(=O)c1ccco1` (some centres undefined) is higher in growth: 51.9% for the first, 101% for the second.

First: CCCCCc1ccc(S(=O)(=O)Nc2cccc(-c3csc(NC(=O)CN4CCN(C)CC4)n3)c2)cc1
Second: COc1cc(-c2nn(C(C)(C)C)cc2-c2ccnc(NCCCNS(=O)(=O)c3cccc(F)c3)n2)ccc1Cl
The growth of the first is higher: 75% for the first, 42.9% for the second.

Going from `CCCn1cnc2c(c1=N)C(c1ccc(F)cc1)c1sc3c(CC)cccc3c1O2` (centres undefined) to `CCCn1cnc2c(c1=N)C(c1ccc(OC)cc1)c1sc3c(C)cccc3c1O2` (centres undefined), the growth rises from 27% to 27.2%.

First: NS(=O)(=O)c1ccc(-n2cc(CN3CCCCC3)nn2)cc1
Second: NC(=O)c1cccc(C#CCNC[C@H]2C[C@@H](n3ccc4c(Cl)ncnc43)[C@H](O)[C@@H]2O)c1
The growth of the first is lower: 82.2% for the first, 92.4% for the second.

Going from `NC(N)=Nc1ccc(Oc2cccc(Nc3cccc(C(F)(F)F)c3)c2)cn1` to `COc1ccc(/C(N)=N/C(N)=N/c2nc3ccccc3s2)cc1`, the growth rises from 42.8% to 57.4%.

Compound `O=C(c1ccc(O)cc1)[C@@H]1CN[C@@]2(C(=O)Nc3ccccc32)[C@H]1c1ccc(F)cc1` has a growth of 77.3%.

`Nc1nc(Nc2ccccc2SSc2ccccc2Nc2nc(N)nc(-c3ccc4ccccc4c3)n2)nc(-c2ccc3ccccc3c2)n1` was tested, and the growth was -19.1% (active).

What follows are compounds tested on TK-10 renal in the same assay as above. Settings: 10 µM unless noted.

Compared with `C=C(C=O)[C@@H]1CC[C@]2(C)[C@H](CC=C3[C@H]4[C@@H](C)[C@H](C)CC[C@]4(C(=O)OC)CC[C@]32C)[C@@]1(C)CCC#N`, `CC1(C)CC[C@]2(C(=O)O)CC[C@]3(C)C(=CC[C@@H]4[C@@]5(C)CC/C(=N\OCCC#N)C(C)(C)[C@@H]5CC[C@]43C)[C@@H]2C1` is higher in growth: 35.7% for the first, 51.3% for the second.

Going from `COc1ccc([C@@H]2c3[nH]c4ccccc4c3C[C@H]3C(=O)N(C4CCN(CC5CCCCC5)CC4)CC(=O)N23)c(OC)c1` to `COc1c(N2CC3CCCNC3C2)c(F)cc2c(=O)c(C(=O)N/N=C/c3ccc(Br)cc3)cn(C3CC3)c12` (centres undefined), the growth rises from 98.2% to 121%.

Compared with `c1ccc(C(c2nc3ncncc3[nH]2)N2CSc3nc4ncncc4n3C2)cc1` (centres undefined), `Cc1nc2ncc(-c3ccc4ncnc(NCc5ccccc5)c4c3)cc2[nH]1` is lower in growth: 48.9% for the first, 22.6% for the second.

First: Cc1occc1-c1nc2s/c(=C/c3ccc(-c4cc(C(F)(F)F)ccc4Cl)o3)c(=O)n2n1
Second: CCCn1cnc2c(c1=N)C(c1ccc(F)cc1)c1sc3c(CC)cccc3c1O2 (centres undefined)
The growth of the first is higher: 114% for the first, 61.3% for the second.

First: CNCc1cccc2c1OCCCCCCC(C)(O)CC(C)(C)S(=O)(=O)c1ccc(cc1)-c1cnc(N)c(n1)C(=O)N2 (centres undefined)
Second: O=C(NCCn1ccnc1)c1ccc(-c2nc3ccc4[nH]ncc4c3c3c2CCCC3)cc1
The growth of the first is lower: 65.4% for the first, 77.7% for the second.

First: CS(=O)(=O)c1ncc(-c2ccccc2)cn1
Second: CCOC(=O)c1c(Nc2ccccc2)nn2c(-c3ccccc3)ccnc12
The growth of the first is lower: 97.3% for the first, 111% for the second.

Compared with `CCOC(=O)c1c(N)c(C#N)cn1-c1cc(OC)c(OC)c(OC)c1`, `COc1ccc([C@@H]2[C@@H](O)C(=O)N2c2cc(OC)c(OC)c(OC)c2)cc1F` is lower in growth: 99.5% for the first, 86.3% for the second.

Compared with `CCCCCc1ccc(S(=O)(=O)Nc2cc(-c3csc(NC(=O)CN4CCN(C)CC4)n3)ccc2OC)cc1`, `CCCCCc1ccc(S(=O)(=O)Nc2cccc(-c3csc(NC(=O)CN4CCN(C)CC4)n3)c2)cc1` is higher in growth: 103% for the first, 115% for the second.

Compared with `C=C(C=O)[C@@H]1CC[C@]2(COC(C)=O)CC[C@]3(C)C(CC[C@@H]4[C@@]5(C)CC[C@H](OC(C)=O)C(C)(C)[C@@H]5CC[C@]43C)[C@@H]12` (some centres undefined), `CC1(C)CC[C@]2(CN)CC[C@]3(C)C(=CC[C@@H]4[C@@]5(C)CCCNC(C)(C)[C@@H]5CC[C@]43C)[C@H]2C1` is higher in growth: 35.5% for the first, 111% for the second.

First: Cc1ccc(S(=O)(=O)N(CC[C@@H]2C[C@H]2c2cc3ccccc3o2)S(=O)(=O)c2ccc(C)cc2)cc1
Second: COC(=O)c1ccc(NC2=C/C(=N/S(=O)(=O)c3ccc(C(=O)O)cc3)c3ccccc3C2=O)cc1
The growth of the first is lower: 98.6% for the first, 156% for the second.

`O=C(CCn1c[n+](CC(=O)c2ccc(F)cc2)c2ccccc21)Nc1cccc2cccnc12` and `O=C(CSc1nc2ccccc2c(=O)n1-c1ccccc1)Nc1cccc(C(=O)/C=C/c2ccccc2)c1` are the same in growth: 107% for the first, 107% for the second.

First: Cc1cc(C)c2sc(=O)n(Cc3nnc(SCCC(=O)O)o3)c2n1
Second: Cc1cccc(/C=C/C(=O)Nc2ncc(Cc3cccc(C)c3)s2)c1
The growth of the first is higher: 103% for the first, 54.6% for the second.

Going from `C=CCn1c(SCC(=O)Nc2ccc(C(=O)/C=C/c3cccc([N+](=O)[O-])c3)cc2)nnc1-c1c[nH]c2ccccc12` to `O=C(c1ccc(O)cc1)[C@@H]1CN[C@@]2(C(=O)Nc3ccccc32)[C@H]1c1ccc(F)cc1`, the growth rises from 102% to 123%.

First: Cc1ccc(NC(=O)N[C@@H](Cc2cc(F)cc(F)c2)C(=O)NC2C(=O)N3C[C@H](O)C[C@H]3C(=O)N3CCCC[C@H]3C(=O)N[C@@H](CO)C(=O)N3C[C@H](C)C[C@H]3C(=O)O[C@H]2C)c(F)c1 (some centres undefined)
Second: COC(=O)C1(C)CCC[C@]2(C)[C@H]3C[C@H]4C(C(C)C)=C[C@]3(CC[C@@H]12)[C@H]1[C@@H]4[C@@H](OC(=O)c2ccco2)CC[C@@H]1OC(=O)c1ccco1 (some centres undefined)
The growth of the first is higher: 107% for the first, 105% for the second.

Going from `C#C[C@]1(O)CC[C@H]2[C@@H]3CC=C4c5sc(-c6ccc7c(c6)OCO7)nc5CC[C@]4(C)[C@H]3CC[C@@]21C` to `CCCn1cnc2c(c1=N)C(c1ccc(OC)cc1)c1sc3c(C)cccc3c1O2` (centres undefined), the growth rises from 13.3% to 94.2%.

Going from `COc1cccc(O)c1/C=C(/C)c1ccc2c(OC)cccc2[o+]1` to `COc1ccc(/C(N)=N/C(N)=N/c2nc3ccccc3s2)cc1`, the growth falls from 140% to 117%.

First: NS(=O)(=O)c1ccc(-n2cc(CN3CCCCC3)nn2)cc1
Second: O=S(=O)(NCCNc1nccc(-n2cnc3ccccc32)n1)c1ccc(Cl)cc1
The growth of the first is higher: 102% for the first, 101% for the second.

First: COc1cc(-c2nn(C(C)(C)C)cc2-c2ccnc(NCCCNS(=O)(=O)c3cccc(F)c3)n2)ccc1Cl
Second: NC(=O)c1cccc(C#CCNC[C@H]2C[C@@H](n3ccc4c(Cl)ncnc43)[C@H](O)[C@@H]2O)c1
The growth of the first is lower: 68.2% for the first, 97.3% for the second.

Compared with `NC(N)=Nc1ccc(Oc2cccc(Nc3cccc(C(F)(F)F)c3)c2)cn1`, `Nc1nc(Nc2ccccc2SSc2ccccc2Nc2nc(N)nc(-c3ccc4ccccc4c3)n2)nc(-c2ccc3ccccc3c2)n1` is higher in growth: 70% for the first, 117% for the second.
